Activity calls are given as the source filed them. How the calls were made is not given here.
What follows are compounds tested against Lysosomal alpha-glucosidase (Homo sapiens) (UniProt P10253) (assay: Direct Measure of the Activation of Acid alpha-Glucosidase Catalytic Rate). Details: purified enzyme, 4MU-alpha-Glc conversion, LC-MS; at 37.5 µM; stronger effect = higher value.
Text: NIH Chemical Genomics Center [NCGC] NIH Molecular Libraries Probe Production centers Network [MLPCN] MLPCN Grant: 1R03MH084841-01 Assay Submitter (PI): Wei Zheng NCGC Assay Overview: Alpha-glucosidase is responsible for hydrolysis of terminal, non-reducing 1,4-linked alpha-D-glucose residues with release of alpha-D-glucose. It is a lysosomal hydrolase that is required for the degradation of a small percentage (1-3%) of cellular glycogen in human. Deficiency of this enzyme results in glycogen-storage disease type II (GSDII), also referred to as Pompe disease, an autosomal recessive disorder. Structurally normal glycogen is accumulated in lysosomes and cytoplasm in affected patients, primarily in muscle tissues. Excessive glycogen storage within lysosomes may interrupt normal functioning of other organelles and leads to cellular injury. In turn, this leads to enlargement and dysfunction of the entire organ involved (eg, cardiomyopathy and muscle weakness). It has reported that the improper folding and trafficking of alpha-glucosidase resulting from the genetic mutations may account for a significant number of Pompe patients. […]
The catalysis rate of the 4MU-alpha-Gluc substrate by acid alpha-glucosidase was measured using LC-MS. […] (5) Add 50 ul stop solution (1M NaOH and 1M Glycine mixture, pH 10) (6) Run LC-MS and integrate peaks to quantitate amount of product
`CCCN1CNc2c(c(=O)[nH]c(=S)n2CCc2ccc(OC)c(OC)c2)C1` was tested, and the substrate conversion was 28% (active).

Same assay, conditions: purified enzyme, 4MU-alpha-Glc conversion, LC-MS; conversion; at 5 µM; stronger effect = higher value
For `CCCN1CNc2c(c(=O)[nH]c(=S)n2CCc2ccc(OC)c(OC)c2)C1`, the substrate conversion was 20%.
